The supplement of paper PMC11732987, “Enantioselective OTUD7B fragment discovery through chemoproteomics screening and high-throughput optimisation” (Communications Chemistry, 2025)
Unmarked numbers belong to inactive results.

How the values were obtained:
Assay in all cases: log2 ratio of Biotin-Ahx-Ub-VS probe labelling (fragment/DMSO); higher = less target engagement (more negative = stronger competition), active = hit call of the paper (q ≤ 0.05, log2 ratio ≤ -1)
Conditions in all cases: compound concentration: 200 uM; treatment time: 3 h
ALG13 = molecular target: T1, ALG13 (UniProt Q9NP73)
T1 sequence (whole entry): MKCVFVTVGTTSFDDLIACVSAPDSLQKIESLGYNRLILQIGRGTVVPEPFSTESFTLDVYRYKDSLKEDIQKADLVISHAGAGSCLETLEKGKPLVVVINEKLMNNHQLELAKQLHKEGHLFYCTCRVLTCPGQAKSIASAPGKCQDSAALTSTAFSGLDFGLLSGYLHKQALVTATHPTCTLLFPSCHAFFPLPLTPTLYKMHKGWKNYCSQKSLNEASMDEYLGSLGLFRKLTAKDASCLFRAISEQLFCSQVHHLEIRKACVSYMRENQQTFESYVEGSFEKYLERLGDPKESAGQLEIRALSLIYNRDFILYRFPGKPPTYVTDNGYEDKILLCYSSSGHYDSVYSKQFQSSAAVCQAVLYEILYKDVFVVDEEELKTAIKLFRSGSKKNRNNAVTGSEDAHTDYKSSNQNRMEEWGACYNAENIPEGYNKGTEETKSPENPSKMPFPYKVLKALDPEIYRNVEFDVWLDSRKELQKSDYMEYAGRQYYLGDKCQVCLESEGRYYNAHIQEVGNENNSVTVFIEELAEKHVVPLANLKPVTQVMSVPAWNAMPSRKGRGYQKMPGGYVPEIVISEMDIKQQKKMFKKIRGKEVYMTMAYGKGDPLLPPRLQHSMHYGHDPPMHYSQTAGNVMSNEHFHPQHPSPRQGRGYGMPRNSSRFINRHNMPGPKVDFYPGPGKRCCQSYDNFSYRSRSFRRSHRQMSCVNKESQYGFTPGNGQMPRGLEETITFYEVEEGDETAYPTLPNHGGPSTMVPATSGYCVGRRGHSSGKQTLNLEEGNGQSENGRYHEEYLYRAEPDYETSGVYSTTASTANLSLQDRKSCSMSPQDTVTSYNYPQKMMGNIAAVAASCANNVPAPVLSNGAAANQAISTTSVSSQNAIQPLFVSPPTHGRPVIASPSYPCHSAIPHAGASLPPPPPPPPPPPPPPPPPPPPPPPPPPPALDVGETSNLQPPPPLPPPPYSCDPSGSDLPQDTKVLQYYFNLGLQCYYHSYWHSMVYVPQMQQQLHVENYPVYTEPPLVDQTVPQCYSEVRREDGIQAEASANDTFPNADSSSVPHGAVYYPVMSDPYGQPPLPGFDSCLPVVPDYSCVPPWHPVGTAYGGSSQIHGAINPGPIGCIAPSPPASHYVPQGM
How it was run: (§1)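 Using Biotin-Ahx-Ub-VS at 0.5 µM final for 1 h, DUBs were labelled in HEK293T lysate (495 µg per sample) that had first been treated in triplicate with fragment at 200 µM or vehicle for 3 h. NeutrAvidin enrichment, LysC and trypsin digestion and diaPASEF LC-MS/MS followed. Spectronaut label-free quantities were global-median-normalised. Values are average log2 fragment/vehicle ratios by unpaired t-test, using proteins with ≥2 unique peptides.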

ATXN3 = ATXN3 (UniProt P54252)
ATXN3, sequence (P54252 whole entry): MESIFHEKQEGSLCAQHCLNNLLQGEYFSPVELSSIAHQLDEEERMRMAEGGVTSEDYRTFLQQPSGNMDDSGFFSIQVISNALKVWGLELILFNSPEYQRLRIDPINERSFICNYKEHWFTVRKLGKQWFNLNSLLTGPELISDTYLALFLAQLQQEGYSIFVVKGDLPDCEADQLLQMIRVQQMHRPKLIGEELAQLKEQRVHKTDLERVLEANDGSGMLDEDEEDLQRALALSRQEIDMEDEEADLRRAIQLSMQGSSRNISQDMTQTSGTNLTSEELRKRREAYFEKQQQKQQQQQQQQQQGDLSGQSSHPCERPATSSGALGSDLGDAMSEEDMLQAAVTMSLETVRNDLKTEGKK
How it was run: as §1

BAP1 = molecular target: T2, BAP1 (UniProt Q92560)
T2 sequence (whole entry): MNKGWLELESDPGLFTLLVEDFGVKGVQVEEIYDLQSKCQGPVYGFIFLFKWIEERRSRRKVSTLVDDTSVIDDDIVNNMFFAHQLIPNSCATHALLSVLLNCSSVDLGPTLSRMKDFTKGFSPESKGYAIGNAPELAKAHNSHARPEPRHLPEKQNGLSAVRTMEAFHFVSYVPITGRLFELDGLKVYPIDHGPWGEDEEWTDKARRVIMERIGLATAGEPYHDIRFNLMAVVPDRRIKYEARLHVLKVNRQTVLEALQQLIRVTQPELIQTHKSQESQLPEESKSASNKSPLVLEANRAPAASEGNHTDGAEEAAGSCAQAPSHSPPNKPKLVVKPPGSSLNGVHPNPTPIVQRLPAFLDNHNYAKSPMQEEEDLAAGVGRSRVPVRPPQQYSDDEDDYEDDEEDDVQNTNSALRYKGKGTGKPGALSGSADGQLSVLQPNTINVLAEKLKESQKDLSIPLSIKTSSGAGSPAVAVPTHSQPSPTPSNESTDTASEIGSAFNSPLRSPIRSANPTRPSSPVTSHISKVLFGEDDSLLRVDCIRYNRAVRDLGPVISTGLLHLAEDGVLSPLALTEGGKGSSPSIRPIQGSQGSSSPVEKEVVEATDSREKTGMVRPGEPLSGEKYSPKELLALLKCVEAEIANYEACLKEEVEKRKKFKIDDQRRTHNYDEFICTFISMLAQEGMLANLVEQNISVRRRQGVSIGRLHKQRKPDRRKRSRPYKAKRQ
How it was run: as §1

EIF3F = EIF3F (UniProt O00303)
EIF3F, sequence (O00303 whole entry): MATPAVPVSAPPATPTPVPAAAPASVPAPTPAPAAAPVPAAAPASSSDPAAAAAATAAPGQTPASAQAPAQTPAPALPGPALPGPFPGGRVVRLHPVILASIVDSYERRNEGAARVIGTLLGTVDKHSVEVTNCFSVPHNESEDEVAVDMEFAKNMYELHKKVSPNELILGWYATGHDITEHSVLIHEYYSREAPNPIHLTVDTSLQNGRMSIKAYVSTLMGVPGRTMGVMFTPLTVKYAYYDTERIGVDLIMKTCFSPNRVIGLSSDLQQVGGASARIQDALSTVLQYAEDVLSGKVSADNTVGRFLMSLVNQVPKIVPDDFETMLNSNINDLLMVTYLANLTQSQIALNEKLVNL
How it was run: as §1

EIF3H = EIF3H (UniProt O15372)
EIF3H, sequence (O15372 whole entry): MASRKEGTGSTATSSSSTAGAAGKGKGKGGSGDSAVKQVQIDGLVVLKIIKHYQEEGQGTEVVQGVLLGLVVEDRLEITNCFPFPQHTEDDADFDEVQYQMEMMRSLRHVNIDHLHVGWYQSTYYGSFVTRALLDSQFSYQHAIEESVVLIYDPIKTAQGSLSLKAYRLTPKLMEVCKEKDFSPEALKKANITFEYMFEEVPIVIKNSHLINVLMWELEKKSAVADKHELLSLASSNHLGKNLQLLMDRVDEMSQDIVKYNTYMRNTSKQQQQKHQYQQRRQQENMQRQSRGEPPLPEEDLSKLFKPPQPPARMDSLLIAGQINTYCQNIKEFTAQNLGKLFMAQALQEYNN
How it was run: as §1

FAM105A = molecular target: T3, FAM105A (UniProt Q9NUU6)
T3 sequence (whole entry): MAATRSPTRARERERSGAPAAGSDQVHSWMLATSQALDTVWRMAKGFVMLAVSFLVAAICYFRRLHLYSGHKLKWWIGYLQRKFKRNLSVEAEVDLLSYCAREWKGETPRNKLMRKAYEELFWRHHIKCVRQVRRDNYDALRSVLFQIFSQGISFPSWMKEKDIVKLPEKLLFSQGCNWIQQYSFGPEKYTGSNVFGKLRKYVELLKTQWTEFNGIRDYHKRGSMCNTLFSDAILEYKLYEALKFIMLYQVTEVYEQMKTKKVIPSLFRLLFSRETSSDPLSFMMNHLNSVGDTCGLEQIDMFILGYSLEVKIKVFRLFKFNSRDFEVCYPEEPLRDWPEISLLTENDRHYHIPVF
How it was run: as §1

OTUB1 = OTUB1 (UniProt Q96FW1)
OTUB1, sequence (Q96FW1 whole entry): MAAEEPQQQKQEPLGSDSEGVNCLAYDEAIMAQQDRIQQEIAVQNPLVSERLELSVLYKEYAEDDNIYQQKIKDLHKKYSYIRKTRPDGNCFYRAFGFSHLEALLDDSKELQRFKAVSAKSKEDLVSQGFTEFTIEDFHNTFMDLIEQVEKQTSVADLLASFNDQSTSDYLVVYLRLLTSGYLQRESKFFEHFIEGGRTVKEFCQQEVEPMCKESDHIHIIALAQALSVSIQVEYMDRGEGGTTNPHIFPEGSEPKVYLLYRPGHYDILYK
How it was run: as §1

OTUD4 = molecular target: T4, OTUD4 (UniProt Q01804)
T4 sequence (whole entry): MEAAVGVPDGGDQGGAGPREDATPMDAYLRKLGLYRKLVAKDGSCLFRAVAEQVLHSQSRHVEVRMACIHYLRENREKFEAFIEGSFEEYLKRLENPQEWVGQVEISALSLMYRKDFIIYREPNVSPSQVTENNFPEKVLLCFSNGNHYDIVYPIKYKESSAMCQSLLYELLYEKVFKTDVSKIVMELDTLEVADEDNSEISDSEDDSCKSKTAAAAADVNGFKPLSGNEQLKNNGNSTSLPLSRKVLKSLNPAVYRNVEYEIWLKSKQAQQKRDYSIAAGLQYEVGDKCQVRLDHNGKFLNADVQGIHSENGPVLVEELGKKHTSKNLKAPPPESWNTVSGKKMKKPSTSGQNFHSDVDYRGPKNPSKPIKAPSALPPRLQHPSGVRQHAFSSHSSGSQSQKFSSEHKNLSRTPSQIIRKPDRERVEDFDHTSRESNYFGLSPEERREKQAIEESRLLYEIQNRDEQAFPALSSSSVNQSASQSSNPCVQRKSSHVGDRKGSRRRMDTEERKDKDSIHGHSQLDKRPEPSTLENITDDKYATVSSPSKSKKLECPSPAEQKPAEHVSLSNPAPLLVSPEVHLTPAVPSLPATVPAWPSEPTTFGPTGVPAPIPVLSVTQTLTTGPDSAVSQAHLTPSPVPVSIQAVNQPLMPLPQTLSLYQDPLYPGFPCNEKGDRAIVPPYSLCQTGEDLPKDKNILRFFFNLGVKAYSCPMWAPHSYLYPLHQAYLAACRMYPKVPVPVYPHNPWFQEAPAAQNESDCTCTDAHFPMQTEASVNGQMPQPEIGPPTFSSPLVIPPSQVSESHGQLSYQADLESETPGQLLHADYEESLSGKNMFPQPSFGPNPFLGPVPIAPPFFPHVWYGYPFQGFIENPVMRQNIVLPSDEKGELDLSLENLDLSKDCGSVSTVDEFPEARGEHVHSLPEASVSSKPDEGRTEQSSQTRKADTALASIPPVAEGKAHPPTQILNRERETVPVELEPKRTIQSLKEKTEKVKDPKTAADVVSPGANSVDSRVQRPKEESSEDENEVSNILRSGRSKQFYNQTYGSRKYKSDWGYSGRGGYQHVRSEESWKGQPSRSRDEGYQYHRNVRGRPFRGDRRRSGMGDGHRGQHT
How it was run: as §1

OTUD5 = molecular target: T5, OTUD5 (UniProt Q96G74)
T5 sequence (whole entry): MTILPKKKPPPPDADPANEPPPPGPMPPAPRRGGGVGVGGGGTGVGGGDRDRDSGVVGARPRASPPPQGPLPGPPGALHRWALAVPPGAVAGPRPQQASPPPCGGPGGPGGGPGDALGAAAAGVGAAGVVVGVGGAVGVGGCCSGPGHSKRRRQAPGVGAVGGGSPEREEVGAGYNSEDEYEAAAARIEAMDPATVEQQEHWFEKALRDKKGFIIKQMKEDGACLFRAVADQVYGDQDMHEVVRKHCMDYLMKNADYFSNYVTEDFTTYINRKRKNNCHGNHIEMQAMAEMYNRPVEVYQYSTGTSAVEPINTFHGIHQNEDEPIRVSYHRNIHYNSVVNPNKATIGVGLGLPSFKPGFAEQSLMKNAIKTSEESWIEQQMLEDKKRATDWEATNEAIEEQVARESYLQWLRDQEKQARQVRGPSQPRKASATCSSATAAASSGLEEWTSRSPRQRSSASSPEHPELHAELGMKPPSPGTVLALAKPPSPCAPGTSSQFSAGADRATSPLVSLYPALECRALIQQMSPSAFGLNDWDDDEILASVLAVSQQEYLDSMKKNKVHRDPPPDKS
How it was run: as §1

O=C(CCl)NCc1ccc(Cl)cc1
log2 ratio of Biotin-Ahx-Ub-VS probe labelling (ALG13): 0.0638
log2 ratio of Biotin-Ahx-Ub-VS probe labelling (ATXN3): -0.168
log2 ratio of Biotin-Ahx-Ub-VS probe labelling (BAP1): -2.74 (active)
log2 ratio of Biotin-Ahx-Ub-VS probe labelling (EIF3F): 0.0714
log2 ratio of Biotin-Ahx-Ub-VS probe labelling (EIF3H): -0.105
log2 ratio of Biotin-Ahx-Ub-VS probe labelling (FAM105A): -0.347
log2 ratio of Biotin-Ahx-Ub-VS probe labelling (OTUB1): 0.0283
log2 ratio of Biotin-Ahx-Ub-VS probe labelling (OTUD4): 0.0745
log2 ratio of Biotin-Ahx-Ub-VS probe labelling (OTUD5): -0.00631
